USP2a block: blocks human ubiquitin-specific protease USP2a | USP2 core, Ub-CHOP2 coupled fluorogenic reporter, 485/531 | O75604 | Potency, µM (highest dose often 38.3 µM), hits mostly inhibitors | 330,000 compounds, 0.01% hits
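Cell-free coupled assay: 10nM USP2 core preincubated 30min RT with compound in Tris-HCl pH 8.0/CaCl2/CHAPS buffer, then 25nM Ub-CHOP2 and 25nM reporter substrate; fluorescence (Ex 485/Em 531) read after 60min RT, normalized to NEM inhibition, concentration-response curves fitted.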
GALK inhibitor: inhibitors of human galactokinase; P51570; Purified GALK, Kinase-Glo residual ATP luminescence; Potency, µM (highest dose often 57.5 µM), most hits filed as inhibitors; 270,000 compounds, 0.007% hits; AID 1868
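The enzyme phosphorylates galactose (100 uM) using ATP (35 uM); inhibition is detected as higher residual ATP, quantified by bioluminescence after 1 h reaction at room temperature, pH 8.0.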
USP1-UAF1 inh: inhibitors of human USP1/UAF1 deubiquitinase | recombinant USP1/UAF1, Ub-Rhodamine cleavage fluorescence | 390,000 compounds, 0.23% hits | AID 743255 | Potency, µM (doses to about 57.1 µM), hits mostly inhibitors | O94782; also: nearly all actives have a fitted effect of over 60% in size
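High-throughput fluorogenic screen: 1nM USP1/UAF1 complex, Ub-Rho substrate 150nM final, 50mM HEPES pH 7.8 with 0.5mM EDTA, 0.1 mg/ml BSA, 1mM TCEP and 0.01% Tween-20.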
FBPA coupling cs: counter-screen for Giardia aldolase inhibitors: coupling enzyme system; coupling enzyme system counterscreen, AmpLite Red fluorescence; activity change, negative = inhibition, % at 58.2 µM, hits read low; 290,000 compounds, 0.67% hits; AID 2472; in the data active = activity change below about -30%
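Counterscreen of the coupled detection system alone, without aldolase: glyceraldehyde-3-phosphate coupling enzymes plus AmpLite Red readout. Compounds at 57.5 uM final, 10 min RT preincubation, 20 min RT reaction, fluorescence 525/598 nm.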
PLK1 PBD inh: PLK1 (human) polo-box domain binding inhibition; Plk1 PBD binding of FITC phosphopeptide, fluorescence polarization; 360,000 compounds, 2.8% hits; Potency, µM, most hits filed as inhibitors; also: series mostly up to about 57 µM; nearly all actives have a fitted effect of over 65% in size
Target sequence (P53350 whole entry, looked up, the tested form may be a part): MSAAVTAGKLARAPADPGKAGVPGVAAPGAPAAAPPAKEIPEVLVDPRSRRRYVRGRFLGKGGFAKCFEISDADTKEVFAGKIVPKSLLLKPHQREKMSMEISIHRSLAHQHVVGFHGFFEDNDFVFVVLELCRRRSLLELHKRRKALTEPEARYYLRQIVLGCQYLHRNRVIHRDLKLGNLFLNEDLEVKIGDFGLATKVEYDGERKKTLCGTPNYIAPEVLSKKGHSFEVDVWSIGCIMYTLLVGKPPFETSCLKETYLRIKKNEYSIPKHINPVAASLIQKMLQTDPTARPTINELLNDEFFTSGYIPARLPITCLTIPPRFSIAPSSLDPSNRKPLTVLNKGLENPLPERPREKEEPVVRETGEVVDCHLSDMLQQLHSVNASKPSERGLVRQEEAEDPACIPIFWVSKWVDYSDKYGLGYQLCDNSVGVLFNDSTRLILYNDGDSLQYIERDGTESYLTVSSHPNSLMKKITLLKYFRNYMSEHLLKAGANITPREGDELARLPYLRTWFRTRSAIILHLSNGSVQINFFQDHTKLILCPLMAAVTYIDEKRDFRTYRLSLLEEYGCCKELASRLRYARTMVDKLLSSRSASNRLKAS
VDR inh: vitamin D3 receptor (human) inhibition | P11473 | VDR-SRC2-3 peptide fluorescence polarization, 2 h | Potency, µM, hits mostly inhibitors | 400,000 compounds, 0.93% hits | AID 504847
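Fluorescence polarization assay measuring small-molecule disruption of VDR binding to the coregulator peptide SRC2-3. Compounds were pin-transferred (23 nl) into the reagent mix and incubated 2 h at room temperature before reading.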
A number is an active result; - = inactive; ? = inconclusive; . = no result shown. Only some compounds are listed: those with a hit (about 3.2% of all), similar ones and a draw of the others. Unless noted, calls follow the shape of the dose curve; as a rule, active = well fitted curve in the direction sought with a large enough effect; inconclusive = small, poorly fitted or top-dose-only effect, or another doubt; inactive = no such curve, though single readings can be large; an effect the other way counts as inactive or inconclusive.

SMILES	USP2a block	GALK inhibitor	USP1-UAF1 inh	FBPA coupling cs	PLK1 PBD inh	VDR inh
CC(=O)Nc1ccc(Oc2cc(NC(C)=O)cc([N+](=O)[O-])c2)cc1	-	-	-	-	7.5µM	?
O=C(O)c1ccccc1NS(=O)(=O)c1ccc(NN=Cc2ccc(F)cc2)c([N+](=O)[O-])c1	-	.	-	.	23.8µM	-
CC(C)c1c(C#N)c(N)nc(SCC(=O)c2cc3ccccc3oc2=O)c1C#N	-	-	-	-	-	-
CCCc1ccc(OC(C)C(=O)Nc2sc3c(c2C(=O)OC)CCCCC3)cc1 (stereo unspecified)	.	.	?	.	.	89.1µM
COc1ccc(-c2cnc3c(NC(C)=O)cc(-c4ccsc4)cn23)cc1OC	.	.	.	.	24µM	.
CCN1/C(=C2\OC(=S)N(C)C2=O)Sc2ccccc21	-	-	-	-	-	-
CCc1ccc2[nH]c3nc(SCCN4CCOCC4)nnc3c2c1	-	-	-	-	24µM	?
Cc1c(-c2ccc(Cl)cc2)[n+](=O)c(-c2ccccc2)cn1[O-]	-	-	-	-	-	-
COc1cccc(NC(=O)CCC(=O)Nc2cccc(OC)c2)c1	-	-	-	-	-	-
CC1CC(C)CN(C(=O)CCc2nnc3ccc(N4CCCCC4)nn23)C1 (stereo unspecified)	-	-	-	-	30µM	-
CCOC(=O)c1c(NC(=O)c2ccccc2Br)sc2c1CCc1ccccc1-2	-	-	-	-	6.7µM	79.4µM
CN(C)C(=O)c1ccc(-c2nnc(NCc3ccccc3)c3ccccc23)cc1	-	-	-	-	-	-
CCC(/C=C1\Oc2ccc(OC)cc2N1C)=C\c1sc2ccccc2[n+]1CCCS(=O)(=O)[O-]	.	.	-	.	-	-
O=C(NCc1ccco1)c1ccc(Cl)s1	-	-	-	-	-	-
COc1ccc(/C=C2/C(=O)N(c3ccccc3)N=C2C)cc1OC	-	-	-	-	2.99µM	-
COc1ccc(OCC(=O)Nc2ccc3c(c2)nc(CCN2CCCC2)n3C)cc1	-	-	-	-	-	-
CCc1ccc2[nH]c3nc(SCC(=O)NCC4CCCO4)nnc3c2c1 (stereo unspecified)	-	-	-	-	-	-
Cc1ccc(S(=O)(=O)N(C)c2nc3ccccc3[nH]c2=S)cc1	-	-	-	-	10.6µM	?
Cc1sccc1C1C(C#N)=C(N)SC(N)=C1C#N	-	-	.	-	.	.
O=S(=O)(Nc1cc(Sc2cccc3cccnc23)c(O)c2ccccc12)c1ccccc1	-	-	.	-55	.	.
CC(=O)Nc1ccc(-c2cc(N)n(-c3ccccc3)n2)cc1	-	-	-	-	-	-
CN(C)S(=O)(=O)c1cccc(-c2nn(-c3ccccc3)cc2/C=C2\SC(=S)NC2=O)c1	-	-	?	-	21.2µM	-
Cc1ccc(/C=C/C(=O)Nc2ccccc2C(N)=O)o1	.	.	-	.	.	-
CCc1ccc(NC(=S)Nn2cnnc2)cc1	-	-	-	-	17µM	-
Cn1ncc2c(c(SCc3ccc(Cl)cc3Cl)nn2C)c1=O	-	-	-	-	12µM	?
SMILES	USP2a block	GALK inhibitor	USP1-UAF1 inh	FBPA coupling cs	PLK1 PBD inh	VDR inh
COc1ccc(N2CCOCC2)c(NC(=O)c2ccco2)c1	-	-	-	-	-	-
COC/C=C/C1=CC2=CC(=O)C(C)(OC(=O)c3cnc4ccccc4n3)C(=O)C2=CN1CCc1ccccn1 (stereo unspecified)	.	.	.	-	.	.
Cc1nn(CCC(N)=S)c2nc(-c3cccs3)cc(C(F)(F)F)c12	-	-	-	-	11µM	?
O=C(Nc1ccccc1O)c1ccccc1O	-	-	-	-	-	-
CCOC(=O)c1c(C(F)(F)F)nc2ncccn12	-	-	-	-	-	-
O=S(=O)(c1ccc(S(=O)(=O)N2CCCC2)cc1)N1CCCCC1	-	-	-	-	-	-
Cc1ccc(N=C2C(=O)Nc3ccccc32)cc1	-	-	?	-	-	-
CCOC(=O)C(=CNc1ccc(Oc2cccnc2)nc1)C(=O)OCC	-	-	-	-	-	-
CCS(=O)(=O)C1=NN2C(=N)/C(=C\c3ccc(OCCOc4cccc(OC)c4)c(OC)c3)C(=O)N=C2S1	-	-	-	-	24µM	-
Cc1cc(C)n2nc(C(=O)NCc3ccccc3)cc2n1	-	-	-	-	21.2µM	?
COc1cc2c(C(=O)Nc3cc(OC)c(OC)c(OC)c3)cn(C)c(=O)c2cc1OC	.	.	-	.	.	-
Cc1cc(=O)oc2c(CN3CCCC3)c(O)ccc12	-	-	-	-	-	-
COCCn1c(=O)c(CCc2ccccc2)nc2cnc(Nc3ccccc3)nc21	.	.	.	-	.	-
CC(=O)C1=C(c2cccc([N+](=O)[O-])c2)N(C(C)=O)n2c(C)nnc2S1	-	-	14µM	-	-	?
Cc1cccc(CN2C(=O)CCSc3ccc(Cl)cc32)c1	-	-	-	-	26.7µM	-
CN(C)CCC1CCN(c2cc(C#N)c(C#N)cc2[N+](=O)[O-])CC1	-	-	?	-	-	-
S=c1nc(-c2ccc(Br)cc2)[nH]c2ccccc12	-	-	?	-	12µM	?
C[N+]1(C)CCC(=C2c3ccccc3CC(=O)c3sccc32)CC1	-	-	28µM	.	38µM	-
COC(=O)c1ccc(N2NC(=O)/C(=C/c3cc(OC)c(OC)c(OC)c3)C2=O)cc1	-	-	-	-	8.4µM	71µM
Cn1c(=O)c2[nH]c(=O)cnc2n(C)c1=S	-	-	-	-	29.9µM	-
CCOc1cc(/C=C2/C(=O)N(c3ccccc3)N=C2C)ccc1OC(=O)c1cccs1	-	-	-	-	2.12µM	?
CCN(CC)c1ccc(NC(=O)c2ccc(=O)[nH]c2)cc1S(=O)(=O)Nc1ccccc1OC	-	-	-	-	4.7µM	32µM
Cn1c(N)c(C(=O)COC(=O)c2nc(Cl)ccc2Cl)c(=O)n(C)c1=O	-	-	-	-	-	-
